Experimental findings from PubChem BioAssay (EPA / NIEHS) are described below.

Records with an inconclusive call do not appear. Activity calls are given as the source filed them. How the source made its calls: active means hit-call score of the fitted dose curve at least 0.9, where 1 is the maximum; inconclusive means response in the unintended direction; inactive means score below 0.9.

The target in the assay is Cellular tumor antigen p53 (Homo sapiens) (UniProt P04637). Put plainly: TOX21_p53_BLA_p3_ratio: Tox21 HCT-116 p53 Agonism Beta-lactamase Assay, Ratio, Phase 3 (AID 2283596). In outline: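 HCT116 p53-bla cells (4000/well) given compound in DMSO (217-fold dilution) after 5 h, incubated 16 h at 37C. CCF4-AM substrate 2 h at room temperature; 460/530 nm emission ratio, gain fitted against DMSO.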
Chain of Cellular tumor antigen p53 (Homo sapiens) (P04637 whole entry, looked up): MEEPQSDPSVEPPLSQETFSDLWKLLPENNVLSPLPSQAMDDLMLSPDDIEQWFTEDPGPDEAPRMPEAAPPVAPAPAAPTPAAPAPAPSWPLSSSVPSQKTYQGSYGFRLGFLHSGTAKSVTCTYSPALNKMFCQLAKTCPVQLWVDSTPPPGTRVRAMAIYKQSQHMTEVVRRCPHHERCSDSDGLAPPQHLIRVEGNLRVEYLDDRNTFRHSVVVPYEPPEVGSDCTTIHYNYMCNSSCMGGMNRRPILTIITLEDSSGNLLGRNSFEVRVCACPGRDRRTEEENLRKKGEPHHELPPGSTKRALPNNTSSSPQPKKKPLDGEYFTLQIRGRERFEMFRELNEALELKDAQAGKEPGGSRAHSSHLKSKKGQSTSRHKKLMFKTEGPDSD
Regarding `CCCCC(CC)COC(=O)OOC(C)(C)C` (stereo not given), the outcome was inactive.
On the same count and under the same terms, the value for `Cc1c(Cl)c(=O)oc2cc(OP(=O)(OCCCl)OCCCl)ccc12` was “inactive”; that for `C[C@]12CC[C@H]3[C@@H](CCC4=C(Cl)C(=O)CC[C@@]43C)[C@@H]1CC[C@@H]2O` was “inactive”.
For the compound `CC1(C)[C@H](C=C(Cl)Cl)[C@@H]1C(=O)O[C@@H](C#N)c1cccc(Oc2ccccc2)c1`, the result was inactive.
For `CCOC(=O)C(Cl)C(C)=O` (stereo not given), the result was inactive.
For orientation: AC50 means the concentration giving half of the maximal activity seen. On to `Cc1nnc2n1-c1sc(CCc3ccc(CC(C)C)cc3)cc1C(c1ccccc1Cl)=NC2C` (stereo not given), for which the AC50 is 27.4 µM (active).
As to `Clc1ccc2ccccc2c1`, the outcome was inactive.
Same read-out and setting: then `S=C(SSC(=S)N1CCCCC1)N1CCCCC1`, with “inactive”.
As for `CN=CNc1ccc(C)cc1C`, the result was inactive.
Still for that read-out and setting: the value for `CC(=O)O[C@H]1C[C@H](O[C@H]2[C@@H](O)C[C@H](O[C@H]3[C@@H](O)C[C@H](O[C@H]4CC[C@@]5(C)[C@H](CC[C@@H]6[C@@H]5C[C@@H](O)[C@]5(C)[C@@H](C7=CC(=O)OC7)CC[C@]65O)C4)O[C@@H]3C)O[C@@H]2C)O[C@H](C)[C@H]1O[C@@H]1O[C@H](CO)[C@@H](O)[C@H](O)[C@H]1O` was “inactive”.
Turning to `N#CSCc1ccccc1`, the AC50 is 30.7 µM (active).
Consider `Cc1ccc2ccccc2c1`, for which the result was inactive.
On to `Cn1cc(C2=C(c3cn(C4CCN(Cc5ccccn5)CC4)c4ccccc34)C(=O)NC2=O)c2ccccc21`, for which the AC50 was 12 µM (active).
For the compound `COc1ccc2c(c1OC)C(=O)O[C@H]2[C@@H]1c2cc3c(cc2CCN1C)OCO3`, the outcome was inactive.
In the case of `O=C(O)C(Br)CBr` (stereo not given), the outcome was inactive.
Regarding `CC(=O)OC1CN2CCC1CC2` (stereo not given), the result was inactive.
The same measure, in the same setting: the value for `CCCCCCCCCCOC(=O)c1ccccc1C(=O)OCCCCCCCCCC` was “inactive”.
With `ClCOCCl`, the outcome was inactive.
The same measure, in the same setting: then `CC1N=C(N)OC1c1ccccc1` (stereo not given), with “inactive”; and `CCOP(=O)(OCC)SCCSCC` (tested in a mixture with another compound), with “inactive”.
The same measure, in the same setting: then `Nc1nc(N)nc(N)n1`, with “inactive”; and `CNC(C)Cc1ccccc1` (stereo not given), with “inactive”.
`CCCCN(N=O)C(=N)N[N+](=O)[O-]`: the AC50 is 56.4 µM (active).
Consider `CN1C(=O)[C@@H](NC(=O)c2cc3ccccc3[nH]2)N=C(c2ccccc2)c2ccccc21`, for which the outcome was inactive.
For the compound `Cc1cccc(Cc2cnc[nH]2)c1C`, the outcome was inactive.
Still for that read-out and setting: then `ClC=CCCl`, with “inactive”.
On to `CC[C@]1(O)CC[C@H]2[C@@H]3CCC4=CCCC[C@@H]4[C@H]3CC[C@@]21C`, for which the AC50 is 3.62 µM (active).
As for `[CH3][Hg][Cl]`, the AC50 is 1.77 µM (active).
Take `CC(C)NC(C)C`: the outcome was inactive.
Regarding `C=C(Cl)CSC(=S)N(CC)CC`, the outcome was inactive.
As for `c1ccc2c(c1)cc1ccc3cccc4ccc2c1c34`, the AC50 was 4.14 µM (active).
On to `CN(C)[C@H](Cc1ccccc1)c1ccccc1`, for which the outcome was inactive.
The same measure, in the same setting: the value for `C=C(C)CCl` was “inactive”; that for `O=C(O)CCCO` was “inactive”.
For the compound `CCCC1CCCCN1` (stereo not given), the outcome was inactive.
Still for that read-out and setting: the value for `CCCN` was “inactive”.
As for `COc1cccc2c1cc([N+](=O)[O-])c1c(C(=O)O)cc3c(c12)OCO3`, the AC50 was 6.78 µM (active).
Regarding `CC=CCC#N`, the outcome was inactive.
On to `CC(C)(C)NCC(O)c1ccccc1Cl` (stereo not given), for which the result was inactive.
Consider `CNc1ccc(C(=O)CC(O)CCC(C)C2OC(=O)CC(O)CC(=O)CC(O)CC(O)CC(O)CC(O)CC3(O)CC(O)C(C(=O)OC)C(CC(O[C@@H]4O[C@H](C)[C@@H](O)[C@H](N)[C@@H]4O)/C=C/C=C/C=C/C=C/C=C/C=C/C=C/C2C)O3)cc1` (stereo not given in full) (tested in a mixture with another compound), for which the result was inactive.
